Measured values taken from PubChem BioAssay (NCATS).
Inconclusive results are not listed. Calls of active or inactive are those of the source. Unless noted, calls follow the shape of the dose curve; as a rule, active = well fitted curve in the direction sought with a large enough effect; inconclusive = small, poorly fitted or top-dose-only effect, or another doubt; inactive = no such curve, though single readings can be large; an effect the other way counts as inactive or inconclusive.

How the values were obtained:
[1] = target: Alpha-galactosidase (Coffea arabica) (UniProt Q42656); assay: Counterscreen for Glucocerebrosidase Inhibitors: qHTS Assay for Coffee Bean alpha-Galactosidase at pH 5.9 (AID 998);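 also: plate controls were uninhibited enzyme for no effect and no-enzyme basal signal for full effect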
Sequence of Alpha-galactosidase (Coffea arabica) (Q42656 whole entry, looked up): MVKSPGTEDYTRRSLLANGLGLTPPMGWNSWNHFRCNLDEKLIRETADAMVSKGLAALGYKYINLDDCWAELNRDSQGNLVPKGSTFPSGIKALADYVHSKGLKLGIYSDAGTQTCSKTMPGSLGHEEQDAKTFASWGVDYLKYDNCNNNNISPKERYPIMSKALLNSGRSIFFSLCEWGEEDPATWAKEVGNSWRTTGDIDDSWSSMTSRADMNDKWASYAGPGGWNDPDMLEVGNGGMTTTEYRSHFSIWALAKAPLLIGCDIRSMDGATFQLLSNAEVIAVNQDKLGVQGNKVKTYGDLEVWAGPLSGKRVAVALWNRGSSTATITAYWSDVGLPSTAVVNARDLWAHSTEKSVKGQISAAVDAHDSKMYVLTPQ
Procedure, shortened: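 In 50 mM citric acid pH 5.9 with 0.005% Tween-20, coffee bean enzyme hydrolyses 80 uM 4-MU alpha-D-galactopyranoside over 20 min at RT. Activity is normalized to controls; AC50 comes from Hill-modelled concentration-response data.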

[2] = Cell Viability - LYMP2-026 (AID 989);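 also: cells exposed to compound for 24 h at 37 °C; % is scaled to controls: 0 for no effect and ±100 for the full control effect; nearly all actives have a fitted effect of over 50% in size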
Procedure, shortened: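 Acute toxicity screen in complete culture medium, with 24 hr compound exposure at 37 C. Viability read as cellular ATP via luciferase reaction, with tetraoctylammonium bromide (6.4pM to 92 uM) as positive control.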

[3] = Cell Viability - LYMP1-002 - Assay at 24 hr (AID 993); also: potency is read from the fitted curve at half-maximal effect
Procedure, shortened: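 Viability was judged from intracellular ATP using a luciferase read-out, following a 24-hour compound incubation at 37 C of lymphoblastoid cells seeded at 2500 per well. Concentration-response data were fitted to the Hill equation for AC50.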

[4] = Cell Viability - LYMP1-002 - Assay at 40 hr (AID 994);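 also: 0% = DMSO only and full inhibition = 92 µM tetraoctylammonium bromide; nearly all actives have a fitted effect of over 60% in size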
Procedure, shortened: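 Concentration-dependent ATP loss after 40 hr treatment at 37 C defined toxicity; AC50 values were obtained by fitting the standard Hill equation.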

[5] = qHTS Assay for Lipid Storage Modulators (AID 1519; calls by dose curve; as to activity change, negative = inhibition: % is scaled to controls: 0 for no effect and ±100 for the full control effect); settings: Drosophila S3 cells, BODIPY lipid droplet/cell ratio, laser cytometry, cells loaded with oleic acid; for activity change, negative = inhibition: at 57.5 µM (top of the series)
Procedure, shortened: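 Cells seeded at 5,000 per well were treated with compounds over a concentration series and loaded with oleic acid (400 uM, as added). Lipid droplet fluorescence (488 nm excitation, 500-530 nm channel) was read by laser-scanning cytometry and normalized to 20 uM Triacsin C.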

[6] = Counterscreen for APE1 Inhibitors: Fluorescent Dye Displacement Validation Assay (AID 1707);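 also: plate controls were ThO with dsDNA and no compound for no effect and ThO without dsDNA for full effect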
Procedure, shortened: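 Endpoint fluorescence read at 480 nm excitation / 540 nm emission; DNA-binding compounds lower signal by displacing 250 nM Thiazole Orange from 50 nM dsDNA containing a tetrahydrofuran abasic site, Tris-HCl pH7.5 buffer with NaCl and MgCl2.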

[7] = target: Endonuclease 4 (Escherichia coli (strain K12)) (UniProt P0A6C1); assay: Counterscreen for APE1 Inhibitors: qHTS Validation Assay for Inhibitors of Endonuclease IV (AID 1708); also: % is scaled to controls: 0 for no effect and ±100 for the full control effect
Procedure, shortened: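 Measured as reaction progress, the fluorescence gain between first and third kinetic reads after adding 50 nM TAMRA/BHQ-2 THF duplex to 2 nM enzyme preincubated 15 min with compound; 2 mM MgCl2, pH 7.5.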

[8] = qHTS for differential inhibitors of proliferation of Plasmodium falciparum line 7G8 (AID 1815);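 also: parasite growth measured after three days of incubation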; also: potency is read from the fitted curve at half-maximal effect;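 as to activity change, negative = inhibition: plate controls were vehicle wells for no effect and reference inhibitor wells for full effect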
[9] = qHTS for differential inhibitors of proliferation of Plasmodium falciparum line GB4 (AID 1816); settings: Potency: Plasmodium falciparum GB4 proliferation inhibition;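 also: parasite growth measured after 72 h incubation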; also: potency is read from the fitted curve at half-maximal effect;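 as to activity change, negative = inhibition: 0% = vehicle DMSO and -100% = reference inhibitor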
[10] = qHTS for differential inhibitors of proliferation of Plasmodium falciparum line 3D7 (AID 1876); also: potency is read from the fitted curve at half-maximal effect
[11] = qHTS for differential inhibitors of proliferation of Plasmodium falciparum line D10 (AID 1877);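 also: parasites grown with compound for 72 h before DNA staining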; also: potency is read from the fitted curve at half-maximal effect;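 as to activity change, negative = inhibition: plate controls were vehicle wells for no effect and reference inhibitor wells for full effect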
[12] = qHTS for differential inhibitors of proliferation of Plasmodium falciparum line Dd2 (AID 1882); settings: Potency: Plasmodium falciparum Dd2 proliferation inhibition; also: nearly all actives have a fitted effect of over 65% in size; also: potency is read from the fitted curve at half-maximal effect;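 as to activity change, negative = inhibition: compound exposure of 72 h on infected erythrocytes; plate controls were DMSO vehicle for no effect and 0.29 µM artemisinin for full effect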
Procedure, shortened: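 RBC culture, 0.3% parasitemia / 2.5% Hct final; cpd added by pin tool in DMSO; 72 h, 37 C, 5% CO2; lysis buffer + SYBR Green I, o/n RT dark; FI 485/535; norm. to artemisinin 0.29 uM and DMSO.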

[13] = qHTS for differential inhibitors of proliferation of Plasmodium falciparum line W2 (AID 1883); settings: Potency: Plasmodium falciparum W2 proliferation inhibition;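 also: parasites grown with compound for 72 h before lysis and staining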; also: potency is read from the fitted curve at half-maximal effect;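 as to activity change, negative = inhibition: 0% = vehicle wells and -100% = control inhibitor wells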
[14] = qHTS for differential inhibitors of proliferation of Plasmodium falciparum line HB3 (AID 1886); settings: Potency: Plasmodium falciparum HB3 proliferation inhibition;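 also: parasites grown with compound for 72 h before SYBR Green readout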; also: potency is read from the fitted curve at half-maximal effect;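 as to activity change, negative = inhibition: plate controls were vehicle for no effect and reference inhibitor for full effect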
[15] = qHTS Assay for Identification of Small Molecule Inducers of Hypoxia Response (AID 2120; active = well fitted curve in the direction sought with a large enough effect in the signal ratio, with a control signal flat, not every such curve was filed as active; the % refers to the signal ratio; also: 0% is about no effect)
Procedure, shortened: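 HRE-bla ME-180, 2500 cells/well, 0.5% dialyzed FBS medium; cpd titration, 17 h 37 degrees C; CCF4 2.5 h RT; Ex 405, Em 460/530 ratio -> %Activity, AC50.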

[16] = target: Alpha-galactosidase A (Homo sapiens) (UniProt P06280); assay: Counterscreen for Glucocerebrosidase Inhibitors: qHTS Assay for Human alpha-Galactosidase at pH 4.5 (AID 992); also: 0% is about no effect
Sequence of Alpha-galactosidase A (Homo sapiens) (P06280 whole entry, looked up): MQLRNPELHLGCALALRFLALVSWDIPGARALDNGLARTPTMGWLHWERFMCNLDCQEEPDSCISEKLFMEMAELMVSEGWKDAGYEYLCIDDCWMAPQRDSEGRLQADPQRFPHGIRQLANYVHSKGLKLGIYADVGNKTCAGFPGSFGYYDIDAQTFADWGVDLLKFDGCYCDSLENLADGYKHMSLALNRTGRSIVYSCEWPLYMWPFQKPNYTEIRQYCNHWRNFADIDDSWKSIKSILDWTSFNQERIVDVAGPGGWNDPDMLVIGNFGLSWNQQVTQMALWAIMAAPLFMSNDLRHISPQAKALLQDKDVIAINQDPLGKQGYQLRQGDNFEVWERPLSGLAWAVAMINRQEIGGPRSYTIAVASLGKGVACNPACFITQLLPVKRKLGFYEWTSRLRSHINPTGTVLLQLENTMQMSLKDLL
Procedure, shortened: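 Fluorogenic 4-MU alpha-D-galactoside (80 uM) hydrolysis, 2 nM enzyme, pH 4.5 citrate buffer + 0.005% Tween-20; 20 min RT; NaOH/glycine pH 10 stop; Ex365/Em440. Compounds titrated 0.7 nM–77 uM; Hill-equation AC50.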

[17] = target: alpha-glucosidase (Oryza sativa, rice) (UniProt Q653V4); assay: Counterscreen for Glucocerebrosidase Inhibitors: qHTS Assay for Rice alpha-Glucosidase at pH 5.0 (AID 997);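 also: 0% = full activity with enzyme and -100% = basal without enzyme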
Procedure, shortened: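 Endpoint fluorogenic assay at pH 5.0: compounds (0.7 nM to 77 uM) titrated against 4 nM rice enzyme and 400 uM 4-MU-alpha-glucoside for 20 min at room temperature; NaOH/glycine stop, read ex 365/em 440 nm, Hill-fitted AC50.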

[18] = target: DNA repair nuclease/redox regulator APEX1 (Homo sapiens) (UniProt P27695); assay: qHTS Validation Assay for Inhibitors of the Human Apurinic/apyrimidinic Endonuclease 1 (APE1) (AID 1705;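 also: TAMRA fluorescence gain over two minutes as APE1 cuts a quenched THF abasic duplex; % is scaled to controls: 0 for no effect and ±100 for the full control effect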)
Sequence of DNA repair nuclease/redox regulator APEX1 (Homo sapiens) (P27695 whole entry, looked up): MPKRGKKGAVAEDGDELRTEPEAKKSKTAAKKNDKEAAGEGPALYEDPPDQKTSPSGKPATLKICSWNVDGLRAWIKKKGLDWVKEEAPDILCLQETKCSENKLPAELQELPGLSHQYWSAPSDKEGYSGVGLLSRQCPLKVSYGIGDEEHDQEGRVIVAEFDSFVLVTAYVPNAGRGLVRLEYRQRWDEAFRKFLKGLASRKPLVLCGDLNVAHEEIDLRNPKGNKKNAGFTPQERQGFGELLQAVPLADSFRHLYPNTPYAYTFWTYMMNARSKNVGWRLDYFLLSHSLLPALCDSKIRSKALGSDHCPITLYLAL
Procedure, shortened: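 Endonuclease activity of human APE1 is followed as dequenching when the enzyme incises a tetrahydrofuran abasic site in a short duplex labelled 5'-TAMRA/3'-BHQ-2 (50 nM final), after 15 min enzyme–compound preincubation at room temperature.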

[19] = measured here: cell count channel max response
[20] = measured here: lipid channel max response

CN1CCN(CCCN2c3ccccc3Sc3ccc(Cl)cc32)CC1
inactive: outcome [1]

NCC(O)c1ccc(O)cc1 (centres undefined)
23.7%: max response [5, 20]
inactive: outcome [2] | Potency [3] | Potency [4] | activity change, negative = inhibition [5] 5.18% | Potency [6] | outcome [7] | Potency [8] | Potency [9] | Potency [10] | Potency [11] | Potency [12] | Potency [13] | Potency [14] | outcome [15]
15.4%: max response [5, 19]

CCCN1CCC[C@@H]2Cc3nc(N)ncc3C[C@H]21
inactive: outcome [16] | outcome [17] | outcome [1] | outcome [18] | Potency [6] | outcome [7] | Potency [8] | Potency [9] | Potency [10] | Potency [11] | Potency [12] | Potency [13] | Potency [14]

CC(COc1ccccc1)N(CCCl)Cc1ccccc1 (centres undefined)
active: Potency [8] 7.94 µM | Potency [13] 2.51 µM

CNCC(O)c1ccc(O)cc1 (centres undefined)
inactive: outcome [2] | outcome [16] | Potency [3] | Potency [4] | outcome [17] | outcome [1] | outcome [18] | Potency [6] | outcome [7] | Potency [8] | Potency [9] | Potency [10] | Potency [11] | Potency [12] | Potency [13] | Potency [14] | outcome [15]

CN(Cc1cnc2nc(N)nc(N)c2n1)c1ccc(C(=O)N[C@@H](CCC(=O)O)C(=O)O)cc1
inactive: outcome [1]

CN(C)CCCN1c2ccccc2CCc2ccc(Cl)cc21
inactive: outcome [1]

Cc1c(OCC(F)(F)F)ccnc1CS(=O)c1nc2ccccc2[nH]1 (centres undefined)
active: Potency [8] 8.91 µM | Potency [9] 10 µM | Potency [10] 11.2 µM | Potency [11] 12.6 µM | Potency [13] 10 µM | Potency [14] 11.2 µM
inactive: outcome [1]

Cc1nc2n(c(=O)c1CCN1CCC(c3noc4cc(F)ccc34)CC1)CCCC2
inactive: outcome [1]
active: Potency [8] 11.2 µM | Potency [9] 11.2 µM | Potency [10] 12.6 µM | Potency [11] 10 µM | Potency [13] 10 µM

COc1cc2c(c(OC)c1OC)-c1ccc(OC)c(=O)cc1[C@@H](NC(C)=O)CC2
inactive: outcome [1] | outcome [7]
active: Potency [8] 11.2 µM | Potency [10] 10 µM | Potency [13] 11.2 µM

CN(C)CCC=C1c2ccccc2CCc2ccccc21
inactive: outcome [1]
active: Potency [8] 10 µM | Potency [9] 7.94 µM | Potency [11] 8.91 µM | Potency [13] 3.16 µM | Potency [14] 14.1 µM

CN(C)c1nc(N(C)C)nc(N(C)C)n1
inactive: outcome [1]

Oc1cccc2cccnc12
-2.95%: max response [5, 19]
3.47%: max response [5, 20]
active: Potency [3] 25.1 µM
inactive: activity change, negative = inhibition [5] 3.44%

OCCOc1ccccc1
inactive: outcome [2] | Potency [3] | Potency [4] | outcome [15]

CN(C)C(=O)C(CCN1CCC(O)(c2ccc(Cl)cc2)CC1)(c1ccccc1)c1ccccc1
inactive: outcome [1] | activity change, negative = inhibition [5] -2.05%
-2.23%: max response [5, 20]
-1%: max response [5, 19]

N#CC(C#N)=Cc1ccc(O)c(O)c1
inactive: outcome [16] | outcome [17] | outcome [1] | outcome [18] | Potency [6] | outcome [7] | Potency [12]
active: Potency [9] 14.1 µM | Potency [13] 12.6 µM

OCCN1CCN(CCCN2c3ccccc3Sc3ccc(C(F)(F)F)cc32)CC1
inactive: outcome [1]
active: Potency [8] 2.82 µM | Potency [9] 2.51 µM | Potency [10] 2.51 µM | Potency [11] 10 µM | Potency [12] 10 µM | Potency [13] 1.41 µM | Potency [14] 4.47 µM

c1ccc2c(c1)Nc1ccccc1S2
inactive: outcome [2] | Potency [3] | Potency [4] | outcome [15]

CC1=C(/C=C/C(C)=C/C=C/C(C)=C/C(=O)Nc2ccc(O)cc2)C(C)(C)CCC1
inactive: outcome [1]

C=C(C)[C@H]1Cc2c(ccc3c2O[C@@H]2COc4cc(OC)c(OC)cc4[C@@H]2C3=O)O1
active: Potency [8] 11.2 µM | Potency [9] 12.6 µM | Potency [13] 8.91 µM
inactive: outcome [18] | Potency [6] | outcome [7] | Potency [12]

Oc1ccccc1-c1ccccc1
inactive: outcome [2] | Potency [3] | Potency [4] | outcome [15]

Oc1ccc(Cl)cc1Cc1ccccc1
inactive: outcome [2] | Potency [3] | Potency [4]
